# Hits are enriched below; roughly 0.38% of the tested compounds scored in any of these assays.
# Rac1 wt GTP bind: alters GTP binding to wildtype human Rac1; GST-Rac1 beads, fluorescent GTP binding, flow cytometry; actives lie on both sides; 0 = cold GTP competed, 100 = untreated; 0.27% of 190,000 active; P63000; GTP binding activity (% of control), % at 10 µM;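 active = GTP binding activity at least 20 points away from the 100% control level, either lower or higher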
# Rab7 wt modul: modulators of GTP binding to dog Rab7 wildtype GTPase; GST-Rab7 beads, fluorescent GTP binding, flow cytometry; actives lie on both sides; untreated = 100%, excess cold GTP = 0%; GTP binding activity (percent of control), % at 10 µM; 0.055% of 190,000 active; AID 758;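 active = fluorescent GTP binding to Rab7 beads changed by at least 20 points from the 100% baseline, either direction, mostly lower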;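 also: median green fluorescence of bound Bodipy-FL-GTP per Rab7 bead population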
# Rac1 mut GTP: modulators of GTP binding to human Rac1 activated mutant; P63000; GST-Rac1 activated beads, fluorescent GTP binding, flow cytometry; actives lie on both sides; 100% means binding = to untreated wells; percent activity (GTP binding), % at 10 µM; 0.11% of 190,000 active; AID 764;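 active = GTP binding at least 20 percentage points away from the 100% baseline, in either direction, so actives lie on both sides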
# HRas wt GTP bind: modulators of GTP binding to human HRas wildtype. P01112. GST-Ras wt beads, Bodipy-FL-GTP binding, flow cytometry; actives lie on both sides. GTP binding activity, % at 10 µM. 0.14% of 190,000 active;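 active = GTP binding activity at least 20% away from the 100% baseline, either lowered as inhibitor or raised as activator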;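 also: 0% = unlabeled GTP competition control and 100% = no-compound control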
# Target sequence (P01112 whole entry, looked up): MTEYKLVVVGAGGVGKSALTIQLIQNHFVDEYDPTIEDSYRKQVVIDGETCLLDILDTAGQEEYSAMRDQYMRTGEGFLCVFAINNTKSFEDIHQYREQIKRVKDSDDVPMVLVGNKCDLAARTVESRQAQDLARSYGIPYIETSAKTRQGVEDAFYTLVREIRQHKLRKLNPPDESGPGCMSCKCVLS
# Rab2A wt mod: changes GTP binding to wildtype dog Rab2A, up or down. AID 760. GTP binding activity, % at 10 µM. 0.19% of 190,000 active. GST-Rab2 wt beads, Bodipy-GTP binding, flow cytometry;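 active = GTP binding activity at least 20 points away from 100%, either lowered or raised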;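 also: 0% = beads with excess unlabeled GTP and 100% = no-compound control corrected for plate trend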
# Cdc42 wt: changes GTP binding to wildtype human Cdc42. P60953. GST-Cdc42 beads, Bodipy-GTP binding, flow cytometry; actives lie on both sides. percent activity (GTP binding), % at 10 µM. 0.2% of 190,000 active. AID 761;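 active = percent activity GTP binding at least 20 points away from the 100% baseline, either down as inhibitor or up as activator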;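 also: median bead fluorescence of bound Bodipy-FL-GTP at 100 nM; 0% = excess unlabeled GTP control and 100% = no compound control; below 100% means less GTP binding so inhibitor and above means activator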
# Target sequence (P60953 whole entry, looked up): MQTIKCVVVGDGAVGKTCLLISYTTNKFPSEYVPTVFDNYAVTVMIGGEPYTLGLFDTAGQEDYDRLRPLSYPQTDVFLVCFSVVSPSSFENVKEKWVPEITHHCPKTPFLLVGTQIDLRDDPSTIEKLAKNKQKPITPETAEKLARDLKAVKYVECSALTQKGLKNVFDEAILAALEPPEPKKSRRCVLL
# Starred values were filed as active, the others as inactive; [ ] = another dose, or the depositor's remark.
SMILES,Rac1 wt GTP bind,Rab7 wt modul,Rac1 mut GTP,HRas wt GTP bind,Rab2A wt mod,Cdc42 wt
Cc1cc(C)c2c(n1)sc1c(O)cc(=O)[nH]c12,107.0,100.0,102.0,100.0,103.0,104.0
NS(=O)(=O)c1ccc(N2N=C(c3ccccc3)CC2c2ccc(F)cc2)cc1 (centres undefined),94.0,93.0,96.0,97.0,94.0,89.0
Clc1ccc(-c2nc(/C=N/N3CCOCC3)c3ccccn23)cc1,97.0,92.0,96.0,99.0,97.0,97.0
Cc1ccc(-n2c(-c3cnccn3)n[nH]c2=S)c(Br)c1,81.0,84.0,80.0,80.0,82.0,79.0*
Cc1ccc(-n2c(C)nn(Cc3ccc([N+](=O)[O-])cc3)c2=O)cc1,99.0,103.0,95.0,101.0,98.0,94.0
Cc1ccccc1OCCn1cc(C(=O)O)c2ccccc21,151.0*[activator],122.0*[activator],128.0*[activator],124.0*[activator],126.0*[activator],123.0*[activator]
CC(=O)Nc1ccc(N2CCOCC2)c([N+](=O)[O-])c1,101.0,105.0,97.0,98.0,101.0,101.0
CCOc1ccc2c(c1)c(N=NC(=N)N)c(O)n2C,78.0*,93.0,90.0,84.0,86.0,90.0
Cn1c(O)c(N=NC(=O)c2ccccc2O)c2ccccc21,96.0,98.0,93.0,94.0,92.0,93.0
CC(C)CN(CC(C)C)C(=O)Nc1cccc([N+](=O)[O-])c1,97.0,95.0,95.0,96.0,96.0,97.0
CCCCCCCCCCCC(=O)c1c(O)cccc1O,83.0,89.0,79.0*,82.0,81.0,79.0*
Cc1ccc(Sc2ncccc2C(=O)O)c(C)c1,135.0*[activator],106.0,127.0*[activator],123.0*[activator],124.0*[activator],126.0*[activator]
COc1cc(NC2c3ccccc3C(=O)N2c2ccc(C)cn2)cc(OC)c1OC (centres undefined),107.0,101.0,101.0,102.0,100.0,105.0
NC(=S)N=Nc1c(O)[nH]c2ccccc12,87.0,95.0,96.0,86.0,84.0,92.0
CCn1cc(C(=O)O)c(=O)c2cc(F)c(N/N=C/c3ccccc3)cc21,76.0*,89.0,88.0,84.0,83.0,89.0
CC(=O)Nc1ccc(Nc2nc(C)c([N+](=O)[O-])c(Nc3ccccc3)n2)cc1,105.0,99.0,101.0,99.0,99.0,99.0
CCc1ccc(NS(=O)(=O)c2ccc3[nH]cc(C(=O)N4CCc5ccccc54)c(=O)c3c2)cc1,92.0,91.0,95.0,93.0,93.0,70.0*
COc1ccc(-c2nnc(SCC(=O)c3cccs3)o2)cc1,58.0*,59.0*,62.0*,42.0*,60.0*,54.0*
O=C(COC(=O)CCc1nc2ccccc2s1)NC(=O)NCc1ccco1,99.0,95.0,93.0,97.0,100.0,100.0
Cc1c(Cl)cccc1NS(=O)(=O)c1ccc2c(c1)C1C=CCC1C(c1ccc(C(=O)O)cc1)N2 (centres undefined),84.0,92.0,73.0*,83.0,80.0,78.0*
O=C1NN(c2ccccc2)C(=O)/C1=C/c1ccc(-c2ccc(Cl)c(C(=O)O)c2)o1,88.0,93.0,84.0,88.0,87.0,87.0
CC(NC1CCCCC1)C(=O)NN=C(c1ccccc1)c1ccccc1 (centres undefined),98.0,96.0,97.0,98.0,97.0,98.0
COC(=O)c1cccc(NC(=O)c2nn(C)c(=O)c3ccccc23)c1,72.0*,92.0,81.0,77.0*,79.0*,73.0*
COc1cccc(Nc2c(F)c(F)c(F)c(F)c2C(=O)O)c1,131.0*[activator],113.0,116.0,113.0,113.0,123.0*[activator]
COc1ccc(CC2(CO)CCN(S(=O)(=O)c3sccc3C)CC2)cc1,58.0*,66.0*,57.0*,61.0*,66.0*,63.0*
O=C(Nc1cccc2ncccc12)C(c1ccccc1)c1ccccc1,97.0,97.0,98.0,98.0,96.0,96.0
COc1cccc(N2CCN(C(=O)CSc3ccc(F)cc3)CC2)c1,101.0,99.0,97.0,100.0,100.0,98.0
CN(/N=C/C=C/c1ccccc1)C1=NS(=O)(=O)c2ccccc21,65.0*,86.0,81.0,68.0*,72.0*,74.0*
CC(=O)Nc1ccc(NC(=O)c2c(C)nn(-c3ccccc3)c2Cl)cc1C,96.0,101.0,95.0,94.0,98.0,94.0
